# Results reported in the supplement of paper PMC12494721.
# Where a name gives a salt, the structure may show the parent alone.
# Experiments:
# Conditions in all cases: 20 µM; incubation time: 27 h, anaerobic, 37 °C;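 for the amine columns active = adjusted P below 0.05 in both replicates with a change the same way and a mean fold change under 0.8 or over 1.25; inactive = the rest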
# [1] = tested on: Clostridium sporogenes DSM 1664; assay: growth (OD595) fold change vs plate DMSO controls (fold change (ratio)); higher = more growth
# How it was run: (§1)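 Shaken 96-well cultures in mGAM, grown anaerobically for 27 h at 37 °C, were read at 595 nm. OD came from blank-subtracted readings, corrected for background with 20 µM compound solutions in water and scaled by a calibration factor of 5. Growth is the fold change versus the plate's median DMSO control. Values average 2 biological replicates, and any fold change above 1.5 is NA.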
# [2] = tested on: Escherichia coli IAI1; assay: as above
# How it was run: as §1
# [3] = tested on: Klebsiella aerogenes DSM 30053; assay: as above
# How it was run: as §1
# [4] = tested on: Ruminococcus gnavus DSM 108212; assay: as above
# How it was run: as §1
# [5] = tested on: Klebsiella aerogenes DSM 30053; assay: fold change of Histamine concentration vs plate DMSO controls (fold change (ratio)); higher = more amine produced, active = hit call of the paper (significant change in both replicates, either direction)
# How it was run: (§2)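 Each value is the fold change relative to DMSO-only wells on the same plate. Four gut bacterial strains were grown anaerobically in mGAM at 37 °C for 27 h in 80 µL wells, starting at OD 0.1 before a 1:1 dilution, with compounds at 20 µM final (sweeteners 50 µM). Whole cultures were extracted with cold acetonitrile/methanol containing 0.1% formic acid, centrifuged, and amines were quantified by LC–triple-quadrupole MS (dynamic MRM) against external calibration curves with within-batch drift correction. Values are means of 2 biological replicates.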
# [6] = tested on: Clostridium sporogenes DSM 1664; assay: fold change of Tryptamine concentration vs plate DMSO controls (fold change (ratio)); higher = more amine produced, active = hit call of the paper (significant change in both replicates, either direction)
# How it was run: as §2
# [7] = tested on: Ruminococcus gnavus DSM 108212; assay: as above
# How it was run: as §2
# [8] = tested on: Escherichia coli IAI1; assay: fold change of Putrescine concentration vs plate DMSO controls (fold change (ratio)); higher = more amine produced, active = hit call of the paper (significant change in both replicates, either direction)
# How it was run: as §2
# [9] = tested on: Klebsiella aerogenes DSM 30053; assay: as above
# How it was run: as §2
# [10] = tested on: Escherichia coli IAI1; assay: fold change of Cadaverine concentration vs plate DMSO controls (fold change (ratio)); higher = more amine produced, active = hit call of the paper (significant change in both replicates, either direction)
# How it was run: as §2
# [11] = tested on: Klebsiella aerogenes DSM 30053; assay: as above
# How it was run: as §2
# [12] = tested on: Ruminococcus gnavus DSM 108212; assay: fold change of 2-Phenylethylamine concentration vs plate DMSO controls (fold change (ratio)); higher = more amine produced, active = hit call of the paper (significant change in both replicates, either direction)
# How it was run: as §2
Compound,growth [1],growth [2],growth [3],growth [4],fold change of Histamine concentration [5],fold change of Tryptamine concentration [6],fold change of Tryptamine concentration [7],fold change of Putrescine concentration [8],fold change of Putrescine concentration [9],fold change of Cadaverine concentration [10],fold change of Cadaverine concentration [11],fold change of 2-Phenylethylamine concentration [12]
C[N+]12CCC(CC1)C(OC(=O)C(O)(c1ccccc1)c1ccccc1)C2 (centres undefined) [Clidinium bromide],1.02,1.04,1.07,1,0.975 (inactive),0.952 (inactive),1.03 (inactive),0.957 (inactive),0.981 (inactive),1 (inactive),1 (inactive),1.02 (inactive)
C[N+]1(C)CCCCC1,1,1.08,1.02,1.04,1.01 (inactive),0.957 (inactive),1.03 (inactive),1 (inactive),1.01 (inactive),0.995 (inactive),1.02 (inactive),1.05 (inactive)
O=[N+]([O-])/N=C1\NCCN1Cc1ccc(Cl)nc1,1.04,0.975,0.996,0.979,0.986 (inactive),1.01 (inactive),0.989 (inactive),0.964 (inactive),0.998 (inactive),0.98 (inactive),0.998 (inactive),1 (inactive)
CN/C(=N\[N+](=O)[O-])NCc1cnc(Cl)s1,0.943,0.968,0.989,0.944,1.01 (inactive),0.953 (inactive),0.989 (inactive),0.98 (inactive),1 (inactive),1.07 (inactive),0.994 (inactive),1 (inactive)
O=C(O)c1nc(Cl)ccc1Cl,0.915,1.09,1.01,0.95,1.01 (inactive),0.99 (inactive),0.915 (inactive),0.975 (inactive),0.98 (inactive),0.963 (inactive),0.983 (inactive),1.02 (inactive)
COc1cccc(C2(O)CCCCC2CN(C)C)c1 (centres undefined) [Tramadol hydrochloride],1.04,0.988,0.985,1.12,1.04 (inactive),1.06 (inactive),0.925 (inactive),1.05 (inactive),1.02 (inactive),0.969 (inactive),1 (inactive),0.873 (inactive)
Clc1ccc(C(OCCN2CCCCC2)c2ccccc2)cc1 (centres undefined) [Cloperastine hydrochloride],1.14,1.07,1.06,0.788,0.884 (inactive),1.01 (inactive),0.88 (inactive),1.06 (inactive),0.988 (inactive),0.958 (inactive),1.03 (inactive),1 (inactive)
CCC1(C2=NCCN2)Cc2ccccc2O1 (centres undefined) [Efaroxan hydrochloride],1.05,1.05,0.982,1.08,0.992 (inactive),0.939 (inactive),1.03 (inactive),0.97 (inactive),1.01 (inactive),1.06 (inactive),0.997 (inactive),1.01 (inactive)
COc1ccc(OC)c(C(O)C(C)N)c1 (centres undefined) [Methoxamine hydrochloride],0.777,0.736,0.696,0.0622,1.06 (inactive),1.07 (inactive),0.161 (active),1.05 (inactive),1 (inactive),0.968 (inactive),0.988 (inactive),0.165 (active)
C=CCC1(CC(C)C)C(=O)NC(=O)NC1=O [Butalbital],1.07,1.04,0.966,0.589,1.01 (inactive),1 (inactive),1 (inactive),0.995 (inactive),1.01 (inactive),1.02 (inactive),0.997 (inactive),1 (inactive)
CC(C)N1C(=O)N(c2ccccc2)CS/C1=N\C(C)(C)C,1.04,1.03,1.03,0.99,0.967 (inactive),1.03 (inactive),1.03 (inactive),1.02 (inactive),1.03 (inactive),1.06 (inactive),1.01 (inactive),0.961 (inactive)
O=C(NC(=O)c1c(F)cccc1F)Nc1ccc(OC(F)(F)C(F)OC(F)(F)F)c(Cl)c1 (centres undefined),0.972,1.03,1.01,0.995,0.951 (inactive),0.981 (inactive),1.01 (inactive),1.01 (inactive),0.928 (inactive),0.872 (inactive),1.01 (inactive),0.957 (inactive)
CC[C@H](C)[C@H]1O[C@]2(C=C[C@@H]1C)C[C@@H]1C[C@@H](C/C=C(\C)[C@@H](O[C@H]3C[C@H](OC)[C@@H](O[C@H]4C[C@H](OC)[C@@H](O)[C@H](C)O4)[C@H](C)O3)[C@@H](C)/C=C/C=C3\CO[C@@H]4[C@H](O)C(C)=C[C@@H](C(=O)O1)[C@]34O)O2.CO[C@H]1C[C@H](O[C@H]2[C@H](C)O[C@@H](O[C@@H]3/C(C)=C/C[C@@H]4C[C@@H](C[C@]5(C=C[C@H](C)[C@@H](C(C)C)O5)O4)OC(=O)[C@@H]4C=C(C)[C@@H](O)[C@H]5OC/C(=C\C=C\[C@@H]3C)[C@]54O)C[C@@H]2OC)O[C@@H](C)[C@@H]1O [Avermectin B1],1.13,1.06,0.967,0.91,0.906 (inactive),0.921 (inactive),0.929 (inactive),1.06 (inactive),0.985 (inactive),0.996 (inactive),0.995 (inactive),0.883 (inactive)
CCCCN(CCCC)N=O [DBNA (N-nitrosodibutylamine)],0.789,0.729,0.673,0.238,1.03 (inactive),1.01 (inactive),1.01 (inactive),1.03 (inactive),1.02 (inactive),1.05 (inactive),1.01 (inactive),1.01 (inactive)
COc1cc(OC)nc(NC(=O)NS(=O)(=O)c2ncccc2C(=O)N(C)C)n1,1.19,1.03,1.02,1.22,0.96 (inactive),0.975 (inactive),1.01 (inactive),0.924 (inactive),1.03 (inactive),1.01 (inactive),1.01 (inactive),0.998 (inactive)
COc1ccc(C(=O)N2CCCC2=O)cc1 [Aniracetam],0.932,0.978,1.04,0.771,0.853 (inactive),1.09 (inactive),1.03 (inactive),0.929 (inactive),0.976 (inactive),1.02 (inactive),1.01 (inactive),1.03 (inactive)
CC(C)c1cccc(C(C)C)c1O [Propofol],1.24,1.01,1,1.03,1.05 (inactive),0.931 (inactive),0.964 (inactive),0.865 (inactive),1.01 (inactive),1.34 (active),0.989 (inactive),0.908 (inactive)
N#Cc1cc(Br)c(O)c(Br)c1,0.976,0.821,0.928,0.963,1.02 (inactive),0.955 (inactive),1.02 (inactive),1.23 (inactive),0.978 (inactive),1.29 (active),0.978 (inactive),1.01 (inactive)
CC(Oc1ccc(Oc2nc3ccc(Cl)cc3o2)cc1)C(=O)O (racemic),1.06,1.04,1.02,1.01,0.989 (inactive),1 (inactive),1 (inactive),1.03 (inactive),1.01 (inactive),0.937 (inactive),1.02 (inactive),1.01 (inactive)
COc1ccccc1N [o-Anisidine],1.07,1.04,0.996,1.01,1.03 (inactive),1.08 (inactive),1 (inactive),1 (inactive),0.983 (inactive),0.947 (inactive),0.997 (inactive),1.01 (inactive)
Nc1c([N+](=O)[O-])ccc(Oc2ccccc2)c1Cl,0.859,0.991,0.998,1.03,0.974 (inactive),1.02 (inactive),1.01 (inactive),0.973 (inactive),1.01 (inactive),1.04 (inactive),1.01 (inactive),0.982 (inactive)
CC[C@@H](C(=O)[C@@H](C)[C@@H](O)[C@H](C)[C@@H]1O[C@@H]([C@@H](CC)C(=O)O)CC[C@@H]1C)[C@H]1O[C@]2(C=C[C@@H](O)[C@]3(CC[C@@](C)([C@H]4CC[C@](O)(CC)[C@H](C)O4)O3)O2)[C@H](C)C[C@@H]1C [Salinomycin sodium],0.000863,1.01,0.976,0.156,1.02 (inactive),0.0211 (active),0.152 (active),0.929 (inactive),0.993 (inactive),1.01 (inactive),0.996 (inactive),0.177 (active)
CC(C)CC(C)c1sccc1NC(=O)c1cn(C)nc1C(F)(F)F (centres undefined),1.03,1.05,1.01,0.961,0.988 (inactive),0.935 (inactive),1.03 (inactive),1.05 (inactive),1.01 (inactive),1 (inactive),0.991 (inactive),1.03 (inactive)
ClC1C(Cl)C(Cl)C(Cl)C(Cl)C1Cl (centres undefined),1.06,1,1,1.14,0.984 (inactive),0.972 (inactive),0.98 (inactive),1 (inactive),1 (inactive),1.02 (inactive),0.994 (inactive),0.979 (inactive)
CCN(C(C)=O)c1cccc(-c2ccnc3c(C#N)cnn23)c1 [Zaleplon],1.07,0.995,1.05,1.05,0.987 (inactive),0.972 (inactive),1.02 (inactive),1.03 (inactive),0.992 (inactive),1.02 (inactive),1.01 (inactive),1.04 (inactive)
CCCN1C[C@H](CSC)C[C@@H]2c3cccc4[nH]cc(c34)C[C@H]21 [Pergolide mesylate],0.995,0.953,0.998,0.982,0.953 (inactive),0.969 (inactive),1.02 (inactive),0.968 (inactive),0.993 (inactive),1.06 (inactive),1.01 (inactive),1.04 (inactive)
C[C@H](N)[C@H](O)c1ccc(O)c(O)c1 [Levonordefrin],1.11,0.971,1,0.976,0.953 (inactive),1.04 (inactive),1.07 (inactive),0.904 (inactive),0.981 (inactive),0.962 (inactive),1.01 (inactive),1.14 (inactive)
